# Records with an inconclusive call do not appear. Calls of active or inactive are those of the source.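 The calls were made as follows, unless noted: active = GFP response, as percent of the DMSO control, above the screen-wide mean plus 3 SD, about 139; inconclusive = no response measured because the compound's own fluorescence interfered; inactive = the rest.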
# Key:
# [1] = rapamycin-like changes in RPL19A-GFP expression – cell-based, S. cerevisiae, multiplex flow cytometry, primary screen (AID 1862; in the data active = percent of DMSO control GFP below about 86%;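 also: lower values mimic rapamycin by blocking the RPL19A rise seen in DMSO cells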); conditions: S. cerevisiae RPL19A-GFP strain, flow cytometry fluorescence, 3 h; at 10 µM; stronger effect = lower value
# [2] = TOR pathway GLN3 branch reporter MEP2-GFP changes – S. cerevisiae, multiplex flow cytometry, primary screen (AID 1867);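 also: median GFP channel fluorescence of barcode-gated MEP2-GFP cells measured by flow cytometry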; conditions: S. cerevisiae MEP2-GFP strain, 3 h, at 10 µM, stronger effect = higher value, 100% means same as DMSO wells
# [3] = TOR pathway RTG branch CIT2 reporter changes – S. cerevisiae, GFP fusion, multiplex flow cytometry, primary screen (AID 1870;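 active = percent response above a set limit, the screen-wide mean plus 3 SD, cut at about 130% in these data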;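 also: barcoded CIT2-GFP strain pooled with four other GFP strains with rapamycin as positive control; median GFP fluorescence per well over plate mean of DMSO wells so 100% = DMSO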); conditions: S. cerevisiae CIT2-GFP expression, 3 h, at 10 µM, stronger effect = higher value
# [4] = TOR pathway LAP4-GFP level changes – S. cerevisiae, multiplex flow cytometry, primary screen (AID 1873;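 active = GFP signal, as percent of the solvent control, above the screen mean plus 3 SD, about 149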); conditions: S. cerevisiae LAP4-GFP expression, 3 h, at 10 µM, stronger effect = higher value
# [5] = yeast AGP1-GFP level changes, GLN3 branch – cell-based, multiplex flow cytometry, S. cerevisiae, primary screen (AID 1887;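 active = GFP signal above the screen-wide mean plus 3 SD, that is over about 124.5% of the solvent control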;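 also: AGP1-GFP fusion strain of S. cerevisiae within a five-strain barcoded multiplex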); conditions: 3 h, at 10 µM, stronger effect = higher value
# [6] = reduced mouse 2C T cell binding to pMHC/ICAM-1 vesicles – MLPCN validation set, flow cytometry, LFA-1/ICAM-1 modulator project, pilot screen (AID 2523;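 active = response below a set limit, under 55% cells CD8-positive and vesicle-bound, and CD8 cells' 90th-percentile brightness under 279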;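 as to vesicle binding response: mean PE anti-B7-1 fluorescence of CD8+ cells relative to row control; 100% = QL9-loaded vesicles with DMSO vehicle in the same plate row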); conditions: 2C mouse CD8+ T cells, at 7 µM, stronger effect = lower value; double positive events: measured here: CD8+/vesicle+ event percentage
# [7] = biological target: Integrin beta-1 (Homo sapiens) + Integrin alpha-4 (Homo sapiens) (UniProt P13612+P05556); experiment: alpha4beta1 integrin LIBS antibody binding reduction – U937 cells, HUTS-21 mAb, flow cytometry, validation set, VLA-4 allosteric modulator project, pilot screen (AID 2674;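 active = inhibition above 50%, about 3 SD of the validation set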;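 also: antibody binding induced by the VLA-4 ligand LDV present at three times its Kd; 0% = LDV ligand with antibody and no compound and 100% = antibody without LDV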); conditions: HUTS-21 LIBS mAb binding, at 6.7 µM, stronger effect = higher value, binding induced by LDV ligand
# [8] = calorie-restriction mimetic ROS inhibitors, yeast – validation compound set, pilot screen (AID 2706;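 active = superoxide response below 65% of plate, a cut near 3 SD across the whole screen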;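 also: yeast exposed to compound for one week at 30 degrees C before staining; 100% = mean of all compound wells on the same plate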); conditions: S. cerevisiae aging, superoxide DHE fluorescence; at 10 µM; stronger effect = lower value
# [9] = biological target: Beta-adrenergic receptor kinase 1 (Homo sapiens) (UniProt P25098); experiment: GRK2 binders displacing RNA aptamer, biochemical, validation, human GRK2, bead flow cytometry (AID 488806;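 active = aptamer binding inhibition above 30%, about 3 SD of noise from non-fluorescent compounds; inactive = inhibition at or below 30%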); conditions: bead-bound GRK2, FAM-aptamer displacement, at 10 µM, stronger effect = higher value
# [10] = biological target: Beta-2 adrenergic receptor (Homo sapiens) (UniProt P07550); experiment: agonist-induced loss of surface beta2AR – cell-based, FAP fluorogen, flow cytometry, validation set, pilot screen (AID 504459;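 active = percent response above 42, roughly 3 SD of non-fluorescent test compounds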;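 also: agonist-driven loss of surface beta2AR via internalization measured by FAP dye flow cytometry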); conditions: Am2.2-beta2AR cells, at 10 µM, stronger effect = higher value
# [11] = biological target: AP-2 complex subunit beta (Homo sapiens) (UniProt P63010); experiment: beta-arrestin/AP2 interaction blockers – biochemical, validation set, GST-AP2 beads, flow cytometry, pilot screen (AID 504541;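 active = inhibition above 54%, about 3 SD of non-fluorescent compounds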;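 also: AP2 carries R879A mutation and is captured from E. coli lysate; bead-bound FITC arrestin peptide fluorescence measuring arrestin peptide binding to AP2; 0% = DMSO wells and 100% = excess unlabeled arrestin peptide control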); conditions: FITC arrestin peptide, at 10 µM, stronger effect = higher value, AP2 beta2 appendage fragment, R879A mutant
# [12] = cytosolic pH regulators acting via V-ATPase – S. cerevisiae, pHLuorin, HTS validation (AID 504600; in the data active = response above about 15%;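 also: plate controls were DMSO for no effect and reference compound for full effect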); conditions: V-ATPase proton transport, at 10 µM, stronger effect = higher value
# [13] = system: anti-desmoglein-3 scFv antibody binding to human DSG3; experiment: blockers of pathogenic pemphigus antibody–desmoglein-3 binding – biochemical, validation compound set, bead-based, flow cytometry, pilot screen (AID 588368;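 active = binding below the plate cutoff, the plate median minus 3 SD, with a reading above zero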;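 also: signal is the median channel fluorescence of bead-bound GFP antibody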); conditions: Protein G beads, DSG3-Fc, scFv-GFP binding, at 10 µM, stronger effect = lower value
# [14] = Nile Red efflux blockade in pump-expressing yeast – validation compound set, multiplex, phenotypic, pilot screen (AID 588506;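 active = efflux inhibition above 0.42, the validation set average plus 4 SD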;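 also: Nile Red retained in cells so higher fluorescence means more efflux inhibition; 0 = negative control wells and 1 = enniatin B 25 µM full block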); conditions: S. cerevisiae pump-expressing triplex, Nile Red efflux flow cytometry; at 10 µM; stronger effect = higher value; the pumps come from Candida albicans
# [15] = biological target: ATP-binding cassette sub-family B member 6 (Homo sapiens) (UniProt Q9NP58); experiment: blockers of ABCB6-driven porphyrin uptake – K562-ABCB6 cells, flow cytometry, validation set, pilot screen (AID 588550;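 active = inhibition above the screen-wide mean plus 3 SD, about 51%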;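 also: 0% = DMSO wells and 100% = benzethonium chloride 70 µM positive control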); conditions: K562-ABCB6 porphyrin accumulation, 1 h, at 10 µM, stronger effect = higher value
# [16] = AML differentiation inducers, ER-HoxA9 marrow cells – cell-based, GFP/MAC1 double positive, flow cytometry, validation set, primary screen (AID 588685;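 active = differentiation response of at least 50%, scaled between solvent and reference control, from cells with both markers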;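 also: compound exposure lasts four days before antibody staining and flow analysis; 0% = DMSO wells and 100% = 5 µM fulvestrant positive control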); conditions: stronger effect = higher value, normalized: vehicle 0, fulvestrant 100
# Integrin beta-1 (Homo sapiens) + Integrin alpha-4 (Homo sapiens), sequence (P05556 whole entry, looked up): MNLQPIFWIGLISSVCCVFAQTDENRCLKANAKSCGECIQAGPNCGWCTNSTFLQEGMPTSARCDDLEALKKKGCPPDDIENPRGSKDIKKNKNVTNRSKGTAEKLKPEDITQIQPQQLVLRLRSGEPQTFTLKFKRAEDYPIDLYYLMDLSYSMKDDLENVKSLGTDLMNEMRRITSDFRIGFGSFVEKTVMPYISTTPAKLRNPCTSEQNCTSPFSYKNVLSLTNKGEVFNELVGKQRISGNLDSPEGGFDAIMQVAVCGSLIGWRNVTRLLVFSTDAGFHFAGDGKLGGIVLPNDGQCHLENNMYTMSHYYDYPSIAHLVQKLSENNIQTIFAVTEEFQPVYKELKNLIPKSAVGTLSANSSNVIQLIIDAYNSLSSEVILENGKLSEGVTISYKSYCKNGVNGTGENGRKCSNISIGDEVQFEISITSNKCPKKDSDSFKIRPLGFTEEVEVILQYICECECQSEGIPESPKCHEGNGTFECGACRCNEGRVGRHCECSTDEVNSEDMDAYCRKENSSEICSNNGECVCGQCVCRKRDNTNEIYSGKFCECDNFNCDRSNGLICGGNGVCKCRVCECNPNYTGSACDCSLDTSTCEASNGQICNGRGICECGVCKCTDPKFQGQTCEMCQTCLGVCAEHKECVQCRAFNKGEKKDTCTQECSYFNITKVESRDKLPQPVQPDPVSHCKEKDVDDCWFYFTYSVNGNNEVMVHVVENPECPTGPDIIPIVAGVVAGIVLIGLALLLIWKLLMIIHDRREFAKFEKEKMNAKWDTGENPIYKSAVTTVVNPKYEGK
# Integrin beta-1 (Homo sapiens) + Integrin alpha-4 (Homo sapiens), sequence (P13612 whole entry, looked up): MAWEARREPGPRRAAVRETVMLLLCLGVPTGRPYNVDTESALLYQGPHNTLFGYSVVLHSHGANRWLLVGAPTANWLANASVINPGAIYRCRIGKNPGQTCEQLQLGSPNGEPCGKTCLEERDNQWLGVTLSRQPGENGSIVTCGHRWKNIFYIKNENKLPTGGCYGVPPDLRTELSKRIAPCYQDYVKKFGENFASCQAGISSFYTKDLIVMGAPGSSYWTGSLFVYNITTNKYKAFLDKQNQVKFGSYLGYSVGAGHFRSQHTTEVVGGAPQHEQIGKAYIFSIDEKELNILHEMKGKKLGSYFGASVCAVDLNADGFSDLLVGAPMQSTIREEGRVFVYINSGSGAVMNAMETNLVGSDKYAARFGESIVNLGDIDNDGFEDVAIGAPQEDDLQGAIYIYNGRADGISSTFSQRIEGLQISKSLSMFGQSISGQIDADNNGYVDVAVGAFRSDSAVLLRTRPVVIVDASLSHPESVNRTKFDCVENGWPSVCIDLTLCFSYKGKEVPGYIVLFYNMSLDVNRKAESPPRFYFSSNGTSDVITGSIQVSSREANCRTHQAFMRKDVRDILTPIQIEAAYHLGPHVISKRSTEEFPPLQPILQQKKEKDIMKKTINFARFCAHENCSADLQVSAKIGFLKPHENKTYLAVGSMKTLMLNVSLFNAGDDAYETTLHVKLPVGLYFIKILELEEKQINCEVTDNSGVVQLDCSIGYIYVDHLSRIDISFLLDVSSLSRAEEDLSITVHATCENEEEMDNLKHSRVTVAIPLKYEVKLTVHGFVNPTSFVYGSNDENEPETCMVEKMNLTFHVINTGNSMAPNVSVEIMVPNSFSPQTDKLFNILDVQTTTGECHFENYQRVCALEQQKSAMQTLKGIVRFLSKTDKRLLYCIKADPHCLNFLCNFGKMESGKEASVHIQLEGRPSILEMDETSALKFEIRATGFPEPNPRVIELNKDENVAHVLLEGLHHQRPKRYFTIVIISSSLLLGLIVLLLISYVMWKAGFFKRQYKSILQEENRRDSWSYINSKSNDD
# AP-2 complex subunit beta (Homo sapiens), sequence (P63010 whole entry, looked up, the tested form may be a part, one chain of several): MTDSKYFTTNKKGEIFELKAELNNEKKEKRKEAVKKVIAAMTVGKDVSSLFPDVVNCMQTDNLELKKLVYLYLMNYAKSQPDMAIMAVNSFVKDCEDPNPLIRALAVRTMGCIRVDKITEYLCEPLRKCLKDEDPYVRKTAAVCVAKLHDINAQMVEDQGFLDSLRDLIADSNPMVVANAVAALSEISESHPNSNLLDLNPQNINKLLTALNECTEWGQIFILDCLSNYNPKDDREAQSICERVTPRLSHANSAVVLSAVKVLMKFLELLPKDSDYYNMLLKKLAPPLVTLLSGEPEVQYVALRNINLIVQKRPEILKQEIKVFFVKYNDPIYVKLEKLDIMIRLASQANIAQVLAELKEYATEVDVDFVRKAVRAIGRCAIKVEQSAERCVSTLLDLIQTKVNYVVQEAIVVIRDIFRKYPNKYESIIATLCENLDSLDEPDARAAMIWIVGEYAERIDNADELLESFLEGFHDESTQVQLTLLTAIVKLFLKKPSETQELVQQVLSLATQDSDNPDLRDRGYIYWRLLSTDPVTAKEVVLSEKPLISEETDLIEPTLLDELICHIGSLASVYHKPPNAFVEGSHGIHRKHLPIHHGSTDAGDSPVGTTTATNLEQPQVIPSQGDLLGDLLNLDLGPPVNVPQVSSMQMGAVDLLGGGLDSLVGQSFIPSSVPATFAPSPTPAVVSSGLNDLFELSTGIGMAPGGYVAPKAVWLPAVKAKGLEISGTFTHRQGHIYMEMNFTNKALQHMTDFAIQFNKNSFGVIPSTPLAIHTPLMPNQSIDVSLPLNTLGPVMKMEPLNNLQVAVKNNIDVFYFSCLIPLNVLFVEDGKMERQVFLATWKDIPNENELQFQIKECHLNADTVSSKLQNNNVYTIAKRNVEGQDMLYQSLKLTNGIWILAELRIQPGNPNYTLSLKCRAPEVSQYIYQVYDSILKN
# Beta-2 adrenergic receptor (Homo sapiens), sequence (P07550 whole entry, looked up): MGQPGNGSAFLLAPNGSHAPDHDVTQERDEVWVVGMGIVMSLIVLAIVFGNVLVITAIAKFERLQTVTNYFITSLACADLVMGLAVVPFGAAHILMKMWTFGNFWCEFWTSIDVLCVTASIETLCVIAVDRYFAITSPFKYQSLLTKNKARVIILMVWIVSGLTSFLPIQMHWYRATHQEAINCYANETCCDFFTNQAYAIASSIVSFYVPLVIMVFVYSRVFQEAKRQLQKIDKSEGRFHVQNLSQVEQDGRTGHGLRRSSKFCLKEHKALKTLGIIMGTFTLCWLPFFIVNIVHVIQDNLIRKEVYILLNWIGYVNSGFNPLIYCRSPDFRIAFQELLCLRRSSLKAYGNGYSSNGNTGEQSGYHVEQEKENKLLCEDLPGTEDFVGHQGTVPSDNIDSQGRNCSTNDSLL
# Beta-adrenergic receptor kinase 1 (Homo sapiens), sequence (P25098 whole entry, looked up): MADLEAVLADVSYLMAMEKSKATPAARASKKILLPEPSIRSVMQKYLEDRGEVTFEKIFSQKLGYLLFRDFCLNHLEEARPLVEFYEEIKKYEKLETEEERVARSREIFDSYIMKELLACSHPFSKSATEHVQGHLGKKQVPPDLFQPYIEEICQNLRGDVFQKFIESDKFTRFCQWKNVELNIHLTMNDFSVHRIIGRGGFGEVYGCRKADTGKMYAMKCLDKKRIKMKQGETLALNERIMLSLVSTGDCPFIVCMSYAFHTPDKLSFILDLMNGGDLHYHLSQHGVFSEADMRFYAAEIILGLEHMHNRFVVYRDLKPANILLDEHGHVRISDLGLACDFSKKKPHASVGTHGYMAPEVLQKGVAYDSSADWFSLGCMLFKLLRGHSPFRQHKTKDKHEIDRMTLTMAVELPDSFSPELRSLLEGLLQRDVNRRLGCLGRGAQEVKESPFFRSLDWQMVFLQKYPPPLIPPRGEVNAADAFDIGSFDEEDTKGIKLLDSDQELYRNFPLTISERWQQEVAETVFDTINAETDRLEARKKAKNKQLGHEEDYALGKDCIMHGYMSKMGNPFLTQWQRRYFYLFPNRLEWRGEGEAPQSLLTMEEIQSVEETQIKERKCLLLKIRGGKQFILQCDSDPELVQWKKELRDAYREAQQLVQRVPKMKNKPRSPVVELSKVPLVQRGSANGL
# ATP-binding cassette sub-family B member 6 (Homo sapiens), sequence (Q9NP58 whole entry, looked up): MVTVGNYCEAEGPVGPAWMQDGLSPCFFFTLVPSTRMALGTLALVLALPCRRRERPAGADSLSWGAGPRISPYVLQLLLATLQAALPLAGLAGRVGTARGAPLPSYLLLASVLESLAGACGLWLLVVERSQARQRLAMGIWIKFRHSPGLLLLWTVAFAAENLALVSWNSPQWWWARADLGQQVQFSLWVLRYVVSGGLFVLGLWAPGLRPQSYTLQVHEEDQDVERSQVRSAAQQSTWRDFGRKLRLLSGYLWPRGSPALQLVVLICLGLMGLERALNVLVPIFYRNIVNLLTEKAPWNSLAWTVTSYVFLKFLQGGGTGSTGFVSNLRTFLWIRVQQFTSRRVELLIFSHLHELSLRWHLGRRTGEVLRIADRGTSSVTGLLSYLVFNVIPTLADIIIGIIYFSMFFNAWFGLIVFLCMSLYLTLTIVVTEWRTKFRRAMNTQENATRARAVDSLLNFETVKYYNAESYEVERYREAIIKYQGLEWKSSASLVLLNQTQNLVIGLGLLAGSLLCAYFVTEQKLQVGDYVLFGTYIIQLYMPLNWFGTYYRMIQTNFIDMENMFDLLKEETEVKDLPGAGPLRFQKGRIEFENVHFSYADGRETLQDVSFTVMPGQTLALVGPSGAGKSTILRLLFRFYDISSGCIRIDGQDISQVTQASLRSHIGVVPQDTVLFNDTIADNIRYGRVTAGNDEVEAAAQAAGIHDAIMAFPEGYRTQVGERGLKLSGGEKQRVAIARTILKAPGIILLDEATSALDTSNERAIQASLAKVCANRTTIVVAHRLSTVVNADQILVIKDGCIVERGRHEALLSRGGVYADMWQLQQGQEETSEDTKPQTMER
Compound,percent of DMSO control GFP [1],GFP response vs DMSO [2],percent response of DMSO control [3],GFP response vs DMSO [4],"GFP response, % of DMSO [5]",double positive events [6] [%],vesicle binding response [6],inhibition [7],superoxide response (% of plate) [8],aptamer binding inhibition [9],response [10],inhibition [11],response [12],binding (% of control) [13],efflux inhibition (fraction of control) [14],inhibition [15],differentiation response [16]
CC(C)CCn1c(N2CCc3ccccc3C2)nc2c1c(=O)[nH]c(=O)n2C,92.6% (inactive),128% (inactive),108% (inactive),83.1% (inactive),83.3% (inactive),54.4,184% (inactive),-6.15% (inactive),98% (inactive),-2% (inactive),-18.6% (inactive),2.58% (inactive),2.15% (inactive),104% (inactive),-0.24 (inactive),12% (inactive),-4.91% (inactive)
N/C(=N\OC(=O)CCCOc1ccc(Cl)cc1Cl)c1ccncc1,96.4% (inactive),110% (inactive),108% (inactive),118% (inactive),92.4% (inactive),56.8,142% (inactive),4.27% (inactive),103% (inactive),-1% (inactive),-12.7% (inactive),3.28% (inactive),-3.36% (inactive),102% (inactive),-0.005 (inactive),-7% (inactive),4.2% (inactive)
O=C(CN1C(=O)C2CCc3[nH]c4ccccc4c3C2C1=O)N1CCCC1 (stereo not drawn),89.1% (inactive),121% (inactive),106% (inactive),78.1% (inactive),87.3% (inactive),48,72.2% (active),22.9% (inactive),95.1% (inactive),3% (inactive),-15.3% (inactive),-3.8% (inactive),-4.07% (inactive),103% (inactive),0.09 (inactive),9% (inactive),4.91% (inactive)
COc1ccc(CCN=CC2=C(O)CC(C)(C)CC2=O)cc1,109% (inactive),106% (inactive),106% (inactive),91.4% (inactive),102% (inactive),62.4,6690% (inactive),-2.53% (inactive),91.4% (inactive),-2% (inactive),-5.19% (inactive),-11.8% (inactive),2.74% (inactive),101% (inactive),0.02 (inactive),3% (inactive),1.22% (inactive)
CC(=O)C1=C(Nc2ccc(C)cc2)CC(C)(O)C(C(C)=O)C1c1ccco1 (stereo not drawn),105% (inactive),104% (inactive),93.1% (inactive),96.6% (inactive),97.2% (inactive),66.9,223% (inactive),-9.79% (inactive),103% (inactive),5% (inactive),0.66% (inactive),36.9% (inactive),-0.29% (inactive),105% (inactive),0.3 (inactive),-19% (inactive),14.9% (inactive)
CCOC(=O)C(=Cc1ccccc1OC)C(=O)OCC,95% (inactive),108% (inactive),91% (inactive),132% (inactive),92.9% (inactive),55.3,189% (inactive),-18.2% (inactive),102% (inactive),-2% (inactive),-11.8% (inactive),0.13% (inactive),0.91% (inactive),98.9% (inactive),-0.03 (inactive),4% (inactive),-12% (inactive)
CCc1c(C(C)=O)oc2ccc3c(C)cc(=O)oc3c12,94.6% (inactive),125% (inactive),115% (inactive),91.9% (inactive),101% (inactive),61.9,146% (inactive),-13.9% (inactive),92.5% (inactive),1% (inactive),1.28% (inactive),-11.6% (inactive),0.32% (inactive),99% (inactive),-0.17 (inactive),11% (inactive),9.01% (inactive)
Cc1ccc(C2CC(=O)C(C=NCCN3CCN(CC(=O)Nc4cc(C)cc(C)c4)CC3)=C(O)C2)cc1 (stereo not drawn),103% (inactive),103% (inactive),97.6% (inactive),108% (inactive),105% (inactive),60.5,196% (inactive),-17.2% (inactive),102% (inactive),-3% (inactive),-1.95% (inactive),-1.73% (inactive),-0.35% (inactive),103% (inactive),-0.05 (inactive),13% (inactive),-16.3% (inactive)
CC1(C)C(=O)OC(c2cccs2)C2(CCCCC2)C1=O (stereo not drawn),99.2% (inactive),108% (inactive),96.6% (inactive),105% (inactive),97.5% (inactive),61.1,228% (inactive),-18.1% (inactive),109% (inactive),0% (inactive),3.42% (inactive),44.8% (inactive),-2.62% (inactive),97.4% (inactive),-0.01 (inactive),2% (inactive),53% (active)

# Source: PubChem BioAssay
